Screen size: about 69,000 compounds; about 8,600 (12%) showed an effect of 50% or more. Many of the other results were omitted from the sample, so strong results are more common in it than they were.
test system: Plasmodium berghei; assay: Screen against P. berghei liver stage (PbLuc), transformed with Luciferase, at 10uM; assay type: functional, HepG2; conditions: tested at 10 uM

SMILES | INHIBITION
CC(C)(C)NC(=O)C1CCCCN1Cc1nccn1CC(F)(F)F (stereo unspecified) | 46.6%
CO[C@H]1CN(Cc2cc(F)ccc2F)CC[C@@]12CCCO2 | -9.27%
Cc1cccc(S(=O)(=O)N2CCCc3c(c(=O)n(C)n3C)C2)c1 | 70.4%
c1cc(CO[C@H]2CC[C@H]3[C@H]2OCCN3Cc2nccs2)ccn1 | 84.7%
COCC(C)NC(=O)CSc1ccc(F)c(Cl)c1 (stereo unspecified) | 46.1%
COc1ccc(CNC(C)Cn2cccn2)c(OC)c1OC (stereo unspecified) | 25.1%
COc1ccc(CN(C)[C@@H]2CN(C(=O)c3cnn(C)c3)C[C@H]2O)cc1 | 2.71%
Cc1nnc(N2CC[C@H](OCC3CC3)[C@@H](Cc3ccccc3)C2)s1 | 41.4%
c1cc(CNCC2CNc3ccnn3C2)cc(N2CCCCC2)n1 (stereo unspecified) | 37%
CC(=O)c1c(C)nn(CC(=O)N2Cc3cnc(CC(C)C)nc3C2)c1C | 27.9%
COCc1noc(-c2ccc(N(C)Cc3ccc(C)o3)nc2)n1 | -26.7%
OCc1csc(N2CCCC(COc3cccc(F)c3)C2)n1 (stereo unspecified) | 39.9%
CCCS(=O)(=O)c1ccc(N2CCC(Cc3ccccc3)CC2)nn1 | 23.7%
CCOC(=O)CN1CCC2(CC1)CC(=O)c1ccc(OC)cc1O2 | 72.4%
CN(CC1CCOC1)c1ncc(Br)cn1 (stereo unspecified) | 12.8%
COc1ccc(CN2C[C@H]3CCC[C@@H](CN(C)C4CC4)[C@H]3C2)cn1 | -15.3%
CNS(=O)(=O)c1ccc(CN2CCC(c3ccncc3)CC2)cc1 | 54.1%
Cc1csc(CN2CCC(C(=O)O)(n3ccc(-c4ccco4)n3)CC2)n1 | 51.3%
CC(C)c1nnc2n1CCN(CCC(=O)Nc1sccc1C#N)C2 | 5.7%
CC(=O)NCCNC(=O)c1cnc(-c2ccc(C)cc2C)s1 | -74.9%
CCc1c(C(=O)N2CC(C)OC(C)(C)C2)cnn1-c1ccccn1 (stereo unspecified) | 2.97%
CCC(C)N(Cc1cccnc1)C(=O)c1ccc(OC)cc1O (stereo unspecified) | 32.9%
CC(C)CN(Cc1ccsc1)C(=O)CCCn1cncn1 | 62.8%

SMILES | INHIBITION
C1CC(c2noc(C3CC3)n2)N(Cc2nnc(C3CC3)o2)C1 (stereo unspecified) | 15.75%
CS(=O)(=O)N1CCCC12CCCN(C(=O)c1ccnnc1)C2 (stereo unspecified) | 26.4%
Cn1cc(-c2cnc(N3CCOCC3)nc2)cc1C(=O)NC1CC1 | -1.55%
COc1ccc(CN2CCO[C@@H]3C[C@@H](C(=O)NC(C)C)C[C@H]32)cc1 | 26.5%
CCNC(=O)[C@@H]1C[C@@H](NC(=O)c2cc(C)on2)CN1Cc1ccccn1 | 54.8%
O=C(CSc1ncccn1)N1C[C@@H]2CC[C@H]1CN(Cc1ccncc1)C2 | 21.6%
CC(C)c1nc(CN(C)C2CCN(CCc3ccncc3)C2)no1 (stereo unspecified) | -16%
CC(C)Oc1ncnc2c1CCN(Cc1ccoc1)CC2 | 8.85%
CC(Cn1cccn1)NC(=O)CCc1nc(C(C)(C)C)no1 (stereo unspecified) | 10.6%
c1ccc(-c2noc(CN3CCc4cncnc4C3)n2)nc1 | 72.9%
CNc1nc(CNC(=O)Nc2cccc(CC(F)(F)F)c2)cs1 | 7.5%
OCCOc1ccc(NCc2cc(F)cc3cccnc23)cn1 | -116%
Cc1nn2c(N3CCC(C(N)=O)CC3)cc(-c3ccccc3)nc2c1C | 61.3%
CCN1CCC(CNC(=O)C2(c3cccc(C)c3)CC2)C1 (stereo unspecified) | 37%
O=C(NC1CCc2nccn2C1)c1ccc(NC2CC2)nc1 (stereo unspecified) | 7.58%
COC(=O)CN1CCC(C(F)(F)F)CC1 | -8.9%
Cc1cccc(NC(=O)C2CCc3ccccc3N2)c1 (stereo unspecified) | -71.7%
CCn1ncc2c1C(COC)CN(S(=O)(=O)N(C)C)C2 (stereo unspecified) | 10%
O=C(Nc1ccccc1)[C@H]1C[C@H]2CN(C(=O)Nc3ccccc3)C[C@@H]1O2 | 7.31%
N#CC1(C(=O)N2Cc3cc(-c4cc[nH]n4)ccc3C2c2cnco2)CC1 (stereo unspecified) | -18.3%
Cc1cnc2n(c1=O)C(CC(=O)NCc1cccs1)CS2 (stereo unspecified) | 6.09%
CCOc1ccnc(N2CCN(C(=O)c3ccn(C)c(=O)c3)CC2)n1 | 4.71%
Cc1ccc(CN2CCC3(CC2)OC(C(=O)N(C)C)c2ccccc23)o1 (stereo unspecified) | 34%

SMILES | INHIBITION
O=C(NC1CC1)[C@@H]1CN(Cc2ccc3c(c2)OCO3)C[C@H]2OCC[C@H]21 | 13.7%
CCCN1CCCn2c(nc(CNC(=O)N3CCCC3)cc2=O)C1 | 49.1%
COc1ccc(-c2cnc(CN(CC(N)=O)C3CCCC3)o2)cc1 | 19.9%
O=C(c1ccco1)N1CC2(CCNCC2)c2cc(Cl)ccc21 | 51.9%
CNC(=O)[C@H]1CC[C@@H]2[C@@H](CCN2CCOCc2ccccc2)O1 | 45.7%
CC(C)c1noc(CN2CCN(C(=O)c3cccc(F)c3)CC2)n1 | -31.5%
COc1ccc(S(=O)(=O)NC(=O)COC2CCCCC2)cc1 | 14.1%
CC(C)(C(=O)NCC1CCN(Cc2cccnc2)C1)c1ccccc1 (stereo unspecified) | 6.66%
Cc1csc(CN2C[C@@H]3CN(C)CCO[C@@H]3C2)n1 | 57.5%
O=C(CC1CC1)N1CCC2(CC(=O)N(c3cccc(F)c3)C2)C1 (stereo unspecified) | -40.5%
CN1CCC(Cc2cnc3ccccc3c2)C1 (stereo unspecified) | 45.2%
CN(Cc1cnn(C)c1)CC(O)c1ccc2c(c1)OCO2 (stereo unspecified) | 46.6%
CCc1nc(C)cc(N2CCN(C(=O)[C@@H]3C[C@H]4C=C[C@@H]3C4)CC2)n1 | -2.09%
FC(F)(F)c1ccc2nc([C@H]3CCN(C4CCC4)C3)[nH]c2c1 | 39.2%
O=C(c1cn(-c2ccc(F)cc2)nn1)N1CCCC(n2cccn2)C1 (stereo unspecified) | -73.2%
CO[C@H]1CO[C@@]2(CCCN(S(=O)(=O)c3ccccc3)C2)C1 | 42.7%
COCCN(Cc1cccs1)c1nc(CCN)nc2ccccc12 | -17.3%
CN(C)C(=O)c1cccc(C2CNCCN2C)c1 (stereo unspecified) | 15.255%
CCC(CO)N(Cc1cccc(-n2cccn2)c1)Cc1ccccn1 (stereo unspecified) | 25.5%
CC(=O)Nc1ccc(S(=O)(=O)NC(=O)CCC2CCCO2)cc1 (stereo unspecified) | 57.2%
COC(=O)CCN(CC1CCOC1)C1CC1 (stereo unspecified) | 43.9%
CC(=O)N1CCN(CCCSCc2ccccc2)CC1 | -23.5%
CC(C)(CN1CCC(Cc2cccc(C(=O)O)c2)C1)N1CCOCC1 (stereo unspecified) | 1.71%

SMILES | INHIBITION
Cn1ncc2c(N3CCN4CCCCC4C3)nc(C3CCCC3)nc21 (stereo unspecified) | -24.8%
Cc1ccnc(C2(C)CCCN2S(=O)(=O)c2ccccc2)n1 (stereo unspecified) | 45.55%
CC(CNC(=O)N1CCS(=O)(=O)CC1)Cc1cccs1 (stereo unspecified) | 16.1%
CN1CCOCC12CCN(C(=O)C1CCC1)CC2 | 22.3%
Cc1ccc(CN2CCc3ncc(CNC(=O)C4CCC4)n3CC2)o1 | 45.1%
O=C(O)CCn1ccc2cc(Br)ccc21 | 24.7%
Cc1nn(C)c(N(C)C)c1CNC1CCc2c(Cl)cccc21 (stereo unspecified) | 19.915%
N#Cc1cc(F)ccc1NCC1CCN(S(=O)(=O)C(F)F)CC1 | 65.3%
CC(C)(C(=O)NCC(=O)N1CCCC1)c1ccccc1F | -36.4%
CC(C)(CN1CCCC1)CN1CCC(Cn2cc(C3CC3)nn2)CC1 | 41.2%
Cc1ccc(S(=O)(=O)NCC(C)(C)N)c(F)c1 | 8.51%
CCOC(=O)N1CCN(c2nc(NCCO)c3ccccc3n2)CC1 | 6.54%
O=C(C1CCCO1)N1CCCC2(CCN(c3cccnc3)CC2)C1 (stereo unspecified) | 29.5%
CC(C)CN(Cc1ccccn1)Cc1ccccc1OCC(=O)O | 54.4%
CN(CC1CCCCO1)C(=O)c1ccnc(OC2CCC2)c1 (stereo unspecified) | 9.48%
Cc1cc(C)n(CC2CCCCN2CC(=O)Nc2nccs2)n1 (stereo unspecified) | 77.6%
COCCn1cncc1-c1nc2c([nH]1)CC(C)(C)CNC2=O | -27.6%
Cc1ccc(C2CSCCN2C(=O)c2ccoc2C)o1 (stereo unspecified) | 13.3%
CS(=O)(=O)N1CCCC1CS(=O)(=O)c1ccccc1 (stereo unspecified) | 66.9%
COCCN1CCO[C@H]2[C@H](OCc3cccc(C)n3)CC[C@@H]21 | -8.25%
COCC(=O)N1Cc2nccn2CC(COc2cccnc2)C1 (stereo unspecified) | 29.3%
CCNc1nc(-c2cccnc2)c(-c2ccnc(N3CCCC3)n2)s1 | 48.6%
Cn1ccc(C(=O)N2C[C@@H]3CCN(c4cccnc4)C[C@@H]3C2)n1 | 32.1%

SMILES | INHIBITION
Cn1cc(NS(=O)(=O)c2ccc(OC(F)(F)F)cc2)ccc1=O | 84.6%
Cc1ccc(-c2nnc(CN3CCn4c(nnc4C4CC4)C3)o2)cc1 | 52.3%
COC(=O)c1ccc(N2CCN(C(=O)c3ccncc3)C(C)C2)cc1 (stereo unspecified) | 27.1%
O=C(NC1CCCC1)[C@@H]1C[C@@H]2CCN(Cc3ccoc3)C[C@H]2O1 | 54.8%
Cc1nccn1CC(=O)N1CC(Cc2nccc3ccn(C)c23)C1 | 34%
O=c1cc(C2CCNCC2)nc(CCc2ccccn2)[nH]1 | -0.273%
Cc1n[nH]cc1CNCc1cccc(OCC(F)(F)F)c1 | 66.3%
Cn1c(=O)c2c(n3ncnc13)NC(=O)CC2c1ccc(F)cc1 (stereo unspecified) | 54%
Cc1noc(C)c1C(=O)NCC(C)N1CCc2ccccc21 (stereo unspecified) | 13.6%
COc1cc(C)nc(N2CCN(C(=O)CCc3ccncc3)CC2)n1 | 7.18%
CCC(=O)N1CCC2(CC1)CN(C(C)=O)c1ccc(C)cc12 | -47.5%
CNC(=O)[C@@H](c1ccccc1F)N1CCC[C@H]1C(=O)NC1CCOCC1 | -27.5%
Cc1cc(C)cc(OCC(=O)N2CCCC2)c1 | -55.3%
Cc1ccccc1-c1cncc(C2CCN(Cc3ccccn3)CC2)n1 | 19.6%
COCCN1C(=O)CCC12CCC(NCc1ccc(OC)cc1)CC2 (stereo unspecified) | 15.3%
COc1ccccc1CNC(=O)CN(C)C(C)c1ccon1 (stereo unspecified) | -13.6%
COc1ccc(-c2nnc(CNCCn3cc(C)cn3)o2)cc1 | 5.7%
COc1cc(CN2C[C@H](OC)[C@]3(CCCO3)C2)ccc1F | 35.2%
Cc1ncnc2c1CCN(C(=O)N(C)C)CC2 | 80.1%
